Measured values published in PubChem BioAssay AID720567 (Broad Institute, 2013).
Results with a measured potency or affinity are listed apart. Unmarked numbers belong to inactive results. How the calls were made is not given here.

Test: toxicity toward HEK293 cells – cell-based, dry powder samples, cytotoxicity control, dose response (AID 720567)
Conditions: plate reader; series mostly up to 15 µM; activity change, negative = cytotoxicity: at the top concentration

SMILES	activity change, negative = cytotoxicity [%]
CCN(CC)CCC(=O)Nc1cccc2c1C(=O)c1ccccc1C2=O	-5.32
Cc1ccc(C(=O)c2cc([N+](=O)[O-])ccc2N2CCOCC2)cc1C	-18.1
COc1ccc(-c2nnc(SCc3ccccc3)o2)cc1	-8.12
Cc1cc(C)nc(/N=C(\N)Nc2ccc(OCc3ccccc3)cc2)n1	-3.13
COc1cc(Nc2c3c(nc4ccccc24)CCCC3)cc(OC)c1OC	3.16
O=C1CCN(Cc2ccccc2)c2cc3ccccc3cc21	47.8
COc1cc(-c2nnc(SCC3(c4ccc(Br)cc4)OCCO3)o2)cc(OC)c1OC	18.2
CCN(CC)CCOc1ccc2c(c1)C(=NNC(=O)c1ccccn1)c1cc(OCCN(CC)CC)ccc1-2	-8.53
Nc1nc(=S)c2ncn([C@@H]3O[C@H](CO)[C@@H](O)[C@H]3O)c2[nH]1	-93.6
Cc1ccc(/C=N/NC(=O)C2COc3ccccc3O2)s1 (stereo not drawn)	-6.12
O=C1CCNc2cc3ccccc3cc21	-12
COc1ccccc1CSc1nnc(-c2ccccc2)o1	-20
Brc1ccc(CSc2nnc(-c3ccccc3)o2)cc1	-7.34
CCOc1ccc(S(=O)(=O)NCc2ccccn2)cc1NC(=O)c1ccccc1F	-25
COc1ccc2c(COC(=O)c3cccc(S(=O)(=O)NCC(C)C)c3)cc(=O)oc2c1	-5.18
CC(=O)c1cccc(NC(=O)CSc2ncc(C(=O)Nc3ccccc3)c(=O)n2C)c1	-4.7
CCCNS(=O)(=O)c1cccc(C(=O)OCc2cc(=O)oc3cc(OC)ccc23)c1	-7.85
CCN(CC)CCCNc1nc2cc(OC)c(OC)cc2c2nc(-c3ccccc3)nn12	-12.8
Cc1cc(=O)[nH]c(N/N=C/c2cc(C)n(CC(F)(F)F)c2C)n1	-27.8
CC(=O)N1CCC(=O)c2cc3ccccc3cc21	13.5
Cc1ccc(Oc2ccc(S(=O)(=O)N3CCOCC3)cc2C(N)=O)c(-n2nc3ccccc3n2)c1	-27.3
Cc1[nH][nH]c(=O)c1C(c1ccc(-c2ccc(Cl)c(Cl)c2)o1)c1c(C)[nH][nH]c1=O	9.38
Cc1cnc(NC(=O)c2cc(S(=O)(=O)N(C)C)ccc2N2CCCC2)s1	32.1
CCCCOc1ccccc1C1CC(=O)NC2=C1C(=O)CCC2 (stereo not drawn)	-19.1
COc1ccccc1OCC(=O)NNC(=O)c1ccoc1C	-0.78
CCOC(=O)c1ccc(Oc2cc(C)nc(SC)n2)cc1	-26.2
COc1ccccc1-c1nnc(SCc2ccccc2)o1	3.21
O=C(Cc1ccccc1)c1nnc(-c2ccccc2)o1	77
